This is a sample that favours compounds with a hit; in the whole collection about 8.1% have one here.
MCF10A rereplic – inducers of DNA re-replication in MCF 10A breast cells; MCF 10A DNA re-replication, Hoechst nuclear intensity, 48 h; Potency, µM (doses to about 46.1 µM), actives largely listed as activators; actives 2.9% (n = 350,000); further: nearly all actives have a fitted effect of over 50% in size
ELG1 repair inh – inhibitors of ELG1-dependent DNA repair in HEK293T cells; HEK293T ELG1-luciferase reporter, luminescence, 16 h; DNA damage induced by 5-fluorouridine; Potency, µM (series often up to 46.1 µM), most hits filed as inhibitors; actives 2.3% (n = 330,000); AID 504467; further: nearly all actives have a fitted effect of over 55% in size
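HEK293T cells expressing luciferase-tagged ELG1 (2,000/well) received 5-Fluorouridine plus compound or DMSO for 16 hr at 37 °C. Luciferase was read by ONE-Glo luminescence after 30 min at room temperature.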
KB-V1 MDR tox – KB-V1 MDR subline cytotoxicity; KB-V1 MDR cells viability, CellTiter-Glo, 72 h; Potency, µM (series often up to 46.1 µM), hits mostly cytotoxic; actives 3.4% (n = 400,000); further: nearly all actives have a fitted effect of over 60% in size
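Potencies derive from concentration-effect curves fitted to normalized luminescence (CellTiter-Glo) of KB-V1 cells treated for 72 h at 37 degrees C in phenol-red-free DMEM containing 10% FBS.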
SW480 rerep – DNA re-replication induction in SW480 cells. SW480 DNA re-replication, Hoechst DNA content imaging, 48 h. Potency, µM (top dose mostly 46.1 µM), most hits filed as activators. actives 1.8% (n = 340,000). AID 624297; further: nearly all actives have a fitted effect of over 55% in size
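Image-based read-out: total Hoechst fluorescence of nuclei (405 nm excitation, 500-530 nm emission), with hits raising the fraction of high-intensity nuclei. SW480 colon cells incubated 48 hr with compounds at 37 C.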
KB-3-1 cytotox – kills parental KB-3-1 adenocarcinoma cells. KB-3-1 viability, CellTiter-Glo ATP luminescence, 72 h. Potency, µM (titrated, usually from 46.1 µM), usual class: cytotoxic. actives 1.4% (n = 400,000). AID 1347075; further: nearly all actives have a fitted effect of over 60% in size
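Luminescent ATP read-out (CellTiter-Glo) measures survival of drug-naive KB-3-1 cells after 72 h compound exposure at 37 °C. Titration series was screened from lowest to highest concentration, with DMSO vehicle plates as background controls.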
Of the large screens only hits and unclear results are named; the others gave an inactive call; ! = a repeat was not active. The call rests on the fitted dose curve; in most records, active means well fitted curve in the direction sought with a large enough effect; inconclusive means small, poorly fitted or top-dose-only effect, or another doubt; inactive means no such curve, though single readings can be large; an effect the other way counts as inactive or inconclusive.

Clc1ccc(-c2nc(NCCN3CCOCC3)c3ccccc3n2)cc1	MCF10A rereplic inconclusive, KB-V1 MDR tox 4.1µM, SW480 rerep inconclusive
Cc1ccc(Nc2cc(C)c(C#N)c3nc4ccccc4n23)c(C)c1	none (no result: MCF10A rereplic, ELG1 repair inh, SW480 rerep)
CC(=O)OC[C@]12CC[C@H]3[C@@](C)(CC[C@H]4C(C)(C)CCC[C@]34C)[C@@H]1C[C@H](C1=CC(=O)O[C@@H]1OC(C)=O)O2	none (no result: MCF10A rereplic, KB-V1 MDR tox, SW480 rerep, KB-3-1 cytotox)
Cc1ccc(S(=O)(=O)/N=C(/Nc2ccc([N+](=O)[O-])cc2)c2ccccc2)cc1	MCF10A rereplic inconclusive, ELG1 repair inh inconclusive, KB-V1 MDR tox inconclusive, KB-3-1 cytotox inconclusive
COc1ccc(-c2cc(C(F)(F)F)nc(SCC(=O)N3CCC(C)CC3)n2)cc1	none (no result: MCF10A rereplic, ELG1 repair inh, SW480 rerep)
CC(=O)c1cccc(NC(=O)c2noc3c2CC(C)CC3)c1 (configuration not stated)	none (no result: MCF10A rereplic, ELG1 repair inh, SW480 rerep)
CC(C)N(c1ccccc1)c1ccc(NC(=O)[C@@H]2O[C@H](CO)[C@@H](O)[C@H]2O)cc1	none (no result: MCF10A rereplic, ELG1 repair inh, SW480 rerep)
CC(C)CC[n+]1ccn(-c2nc3ccccc3nc2[N-]S(=O)(=O)c2ccc(Cl)cc2)c1	MCF10A rereplic 23µM, SW480 rerep inconclusive
COCCNc1ccc([N+](=O)[O-])cc1C(=O)Nc1cccc(C)n1	ELG1 repair inh inconclusive, KB-V1 MDR tox inconclusive
O=C1CN(C(=O)c2c(F)cccc2F)C(c2ccccc2)c2cc(Br)ccc2N1 (configuration not stated)	none
O=C(N/N=C/C=C\c1ccccc1[N+](=O)[O-])c1ccco1	MCF10A rereplic inconclusive, SW480 rerep 26µM
Cc1nc(C)c(C(=O)OCC(=O)NCc2ccccc2)s1	none
CCn1ncc(C2=NOC(C(=O)Nc3c(C)nn(Cc4ccc(F)cc4)c3C)C2)c1C (configuration not stated)	ELG1 repair inh 14.6µM
Cc1c(C(=O)N2CCN(c3ccc(C(F)(F)F)cn3)CC2)oc2ccccc12	MCF10A rereplic 23.1µM
CN(C)C(=S)N=c1ssc(=S)n1Cc1cccnc1	MCF10A rereplic 12µM, KB-V1 MDR tox inconclusive, SW480 rerep 18µM, KB-3-1 cytotox inconclusive (no result: ELG1 repair inh)
COC(=O)C1(C)COP(=O)(NC23CC4CC(CC(C4)C2)C3)OC1 (configuration not stated)	KB-V1 MDR tox 18µM (no result: ELG1 repair inh)
O=C(Cc1cccs1)Nc1c(C(=O)Nc2ccc(F)cc2)oc2ccccc12	none (no result: MCF10A rereplic, ELG1 repair inh, SW480 rerep)
COC(=O)c1c(NC(=O)COC(=O)[C@@H](NS(=O)(=O)c2cccc(Cl)c2)C(C)C)sc2c1CCC2	ELG1 repair inh inconclusive
O=C(NCc1ccccc1F)C1CCN(c2nnc(-n3cccc3)s2)CC1	none (no result: MCF10A rereplic, ELG1 repair inh, SW480 rerep)
CC(C)Cn1c(SCC(N)=O)nnc1-c1cccc(S(=O)(=O)N2CCOCC2)c1	ELG1 repair inh inconclusive
COc1cc(C(=O)Nc2ccc3oc(-c4ccccc4)nc3c2)cc(OC)c1OC	KB-V1 MDR tox 8.2µM (no result: MCF10A rereplic, ELG1 repair inh, SW480 rerep)
O=C(CCNC(=O)c1ccco1)NCCc1c[nH]c2ccccc12	none
COc1ccc(CC(=O)NCc2ccccc2)cc1	MCF10A rereplic 7.3µM, SW480 rerep inconclusive, KB-3-1 cytotox inconclusive
CCOC(=O)c1c(CSc2ccc(CC)cc2)oc2ccc(O)c(CN(C)C)c12	MCF10A rereplic inconclusive, KB-V1 MDR tox inconclusive, SW480 rerep 18µM, KB-3-1 cytotox inconclusive
COc1ccc(C#Cc2cccc(-c3nc(C(=O)N4CCN(C)CC4)cc4c3[C@H](CCO)N(S(=O)C(C)(C)C)C4)c2)cc1OC (some centres not stated)	none (no result: MCF10A rereplic, ELG1 repair inh, SW480 rerep)
Cc1ccc(C(C[N+](=O)[O-])Sc2ccc(N)cc2)cc1 (configuration not stated)	MCF10A rereplic 7.3µM, ELG1 repair inh inconclusive, KB-V1 MDR tox inconclusive, SW480 rerep inconclusive
COC(=O)c1c(NC(=O)CSc2ncn[nH]2)sc(C)c1C	ELG1 repair inh inconclusive, KB-V1 MDR tox 21µM
Cc1nnc(NC(=O)CSCc2cc(=O)c3ccc(C)c(C)c3[nH]2)s1	none (no result: MCF10A rereplic, ELG1 repair inh, SW480 rerep)
Cc1ccc(NC(=O)NCc2nc3ccccc3n2C)cc1	MCF10A rereplic inconclusive, ELG1 repair inh inconclusive, SW480 rerep 21µM
CCS(=O)(=O)c1ccc2oc(SCC(=O)NCc3ccccc3)nc2c1	none
O=C(Nc1ccncc1)c1cnn2c1NC(=C1CC1)C=C2C(F)F	KB-V1 MDR tox inconclusive (no result: MCF10A rereplic, ELG1 repair inh, SW480 rerep)
CCc1nnc(NC(=O)C2CCCN(c3nc(C)cc(C)n3)C2)s1 (configuration not stated)	KB-V1 MDR tox 9.2µM
Cc1cc(C)c(NC(=O)COC(=O)c2ccncc2)c(C)c1	ELG1 repair inh inconclusive
O=C1CCC(C(=O)OCC(=O)N2N=C3/C(=C\c4ccccc4)CCCC3C2c2ccccc2)N1 (configuration not stated)	none (no result: ELG1 repair inh)
CC(C)c1cc(C(=O)Nc2sc3c(c2C#N)CCC3)no1	MCF10A rereplic 14.6µM, KB-V1 MDR tox inconclusive, SW480 rerep inconclusive, KB-3-1 cytotox inconclusive
Cc1[nH]c2ccccc2c1/C=N/NC(=O)C1CC1(c1ccccc1)c1ccccc1 (configuration not stated)	MCF10A rereplic 23µM, ELG1 repair inh inconclusive, KB-V1 MDR tox inconclusive, SW480 rerep inconclusive, KB-3-1 cytotox inconclusive
Cc1nn(Cc2ccccc2)c(C)c1C(=O)NCC(c1cccs1)N1CCOCC1 (configuration not stated)	KB-V1 MDR tox inconclusive
O=C(NCCc1ccc(Cl)cc1)C1CCC(=O)N1Cc1ccccc1Cl (configuration not stated)	KB-V1 MDR tox 23µM
Cc1ccc(S(=O)(=O)N2CCCC(C(=O)N3CCN(c4ccccc4)CC3)C2)cc1 (configuration not stated)	ELG1 repair inh 21µM, KB-V1 MDR tox inconclusive, KB-3-1 cytotox inconclusive
Cc1ccc(C(=O)Nc2sc3c(c2C(=O)NCc2ccco2)CCCC3)cc1	MCF10A rereplic inconclusive, ELG1 repair inh inconclusive
COc1ccc(-c2oc(=O)c3cc(OC)c(OC)cc3c2C#CCCO)cc1	ELG1 repair inh 16µM, SW480 rerep inconclusive
Clc1ccc(CSc2nncn2-c2ccc3c(c2)OCCO3)cc1	MCF10A rereplic 9.2µM, KB-V1 MDR tox inconclusive, SW480 rerep 21µM, KB-3-1 cytotox 13µM
C/C(CC(=O)Nc1ccc(OCc2ccccc2)cc1)=N\NC(=O)C(=O)Nc1ccc(C)c(Cl)c1	MCF10A rereplic 10µM, ELG1 repair inh inconclusive, KB-3-1 cytotox inconclusive
CC(C)(C)C1CCc2sc(C(=O)NNC(=O)CCl)cc2C1 (configuration not stated)	MCF10A rereplic inconclusive, ELG1 repair inh inconclusive, SW480 rerep inconclusive
CCc1ccc(/C=C2\Oc3cc(OS(C)(=O)=O)ccc3C2=O)cc1	KB-V1 MDR tox inconclusive
CCCc1c(C(=O)N2CCN(c3ccccc3OC)CC2)cnn1-c1ccccc1	ELG1 repair inh 16.4µM
COc1ccc(OCCNC(=O)c2ccccc2OCC(=O)Nc2ccc(NC(C)=O)cc2)cc1	ELG1 repair inh 16.4µM
CC(=O)c1cc(C#N)c(SCc2ccncc2)nc1C	ELG1 repair inh inconclusive
C=CCNC(=S)N/N=C/c1ccc(C)c([N+](=O)[O-])c1	none
